Measurements from PubChem BioAssay (NCI).
About 83,000 compounds went through this panel and 20% of them were active in at least one assay; those are over-represented in the sample as a whole.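 Results are percent growth after 48 hours of single-concentration exposure. 100 means growth as in untreated cells, lower positive values show inhibition; negative values down to -100 show cell death.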 Calls of active or inactive are those of the source.

The compounds below were run on NCI-H23 lung (assay: NCI-60 one-dose screen, 48 h (100 = growth as untreated, 0 = no growth, -100 = all killed)). Details: 10 µM unless noted.
Description: Growth inhibition of the NCI-H23 human Non-Small Cell Lung tumor cell line is measured as a screen for anti-cancer activity. Cells are grown in 96 well plates and exposed to the test compound for 48 hours. Compounds are tested at a single concentration, which is 10^-5 M for most compounds. The reported endpoint is percent growth (GI% or GIPRCNT), where numbers from 0 - 100% represent growth inhibition, and numbers from -100% - 0 represent cell death. For example, a value of 40 represents 60% growth inhibition. A value of 0 means no net growth occurred over the course of the experiment. A value of -40 indicates 40% of cells at the beginning of the experiment died by the end of the experiment. A value of -100 means all cells are dead at the end of the experiment.
NCI-60 Human Tumor Cell Lines Screen was performed using the standard one-dose NCI protocol, which is described in more detail at https://dtp.cancer.gov/discovery_development/nci-60/default.htm.
Compounds with GIPRCNT values below 10 were considered active. Activity score was based on GIPRCNT using the following formula: […]
Score is 0 for GIPRCNT values of 100 or above, 50 for GIPRCNT values of 0, and 100 for GIPRCNT values of -100.

SMILES | growth
COc1cccc(C(=O)OCC(O)C(=O)NC23CC4CC(CC(C4)C2)C3)c1 (stereo not given) | 102% (inactive)
CCn1cc(C(=O)NN=C2CCCCCC2)c(=O)c2ccc(C)nc21 | 89.5% (inactive)
CC(/C=C1\SC(=S)N(CC(=O)NC(Cc2c[nH]c3ccccc23)C(=O)O)C1=O)=C\c1ccccc1 (stereo not given) | 99.9% (inactive)
CC(C)(C)c1cc(C=Nc2cccc(C(F)(F)F)c2)c(O)c(C(C)(C)C)c1 | 88.5% (inactive)
COc1ccc(OC)c(Nc2nnc(-c3ccc(Cl)cc3)o2)c1 | 75% (inactive)
O=C(CCCCl)NNc1nccc(Nc2ccc(S(=O)(=O)Nc3ccncc3)cc2)n1 | 99.3% (inactive)
COc1ccc2nc3ccccc3c(NCc3ccccc3)c2c1 | 21.5% (inactive)
Fc1ccc(COc2ccc(Nc3ncnc4sc5c(c34)CCCC5)cc2)cc1 | 99.4% (inactive)
CCN(CC)CCOc1nc2c3ccc(Cl)cc3nn2c2ccccc12 | 34.5% (inactive)
CNC(=O)c1c(NC(=O)c2ccc(C(C)(C)C)cc2)sc2c(CN(C)C)c(O)ccc12 | 27% (inactive)
COc1cc2c(cc1O)[C@@]1(C)[C@H](c3ccccc3Br)OC(=O)N1CC2 | 94.3% (inactive)
COc1ccc(-c2cn(-c3ccc(Cl)cc3)c(SCC(=O)c3ccc([N+](=O)[O-])cc3)n2)cc1 | 86.9% (inactive)
O=C(NCc1ccccc1O)c1cccc2ccccc12 | 47.8% (inactive)
COc1ccc(C2C(C#N)=C(N)Oc3c2sc2c(Br)cccc32)cc1 (stereo not given) | 36.3% (inactive)
COc1cc2c(/C=C3\C(=O)Nc4ccccc43)c(C(=O)O)[nH]c2cc1C | 82.5% (inactive)
COc1ccc(NC(=O)c2sc3nc(C)c(C(O)c4ccccc4)cc3c2N)cc1 (stereo not given) | 28.7% (inactive)
COc1ccc(C2=Nc3c/c(=C\c4c(O)[nH]c5cc(Cl)ccc45)ccc3=N2)cc1 | 68.1% (inactive)
O=C(OC[C@@H]1CO1)c1cccc2c(=O)c3ccccc3[nH]c12 | -58.5% (active)
Nc1ncnc2c1c(-c1ccc(Oc3ccccc3)cc1)nn2CC1SSCC1O (stereo not given) | 49% (inactive)
COC(=O)C1=Nc2ccc(F)cc2/C1=C\c1sc(Nc2ccc(O)cc2)nc1O | 73.4% (inactive)

SMILES | growth
CC(C)CN1CC(C(=O)Nc2ccc3c(c2)-c2ccccc2C3)CC1=O (stereo not given) | 81% [50 µM] (inactive)
O=C1CCC(C(=O)NN(c2ccccc2)c2ccccc2)N1 (stereo not given) | 108% (inactive)
COc1ccc(C2CC(c3ccc(Nc4nc(Nc5ccc(F)cc5)nc(Nc5ccc(F)cc5)n4)cc3)=NN2C(C)=O)cc1 (stereo not given) | 75.7% (inactive)
Nc1c(C(=O)Nc2ccccn2)sc2nc3c(cc12)C(O)CCC3 (stereo not given) | 45.1% (inactive)
C/C(C=O)=C\c1ccc2c(c1)OCO2 | 102% (inactive)
CCN(CC)S(=O)(=O)c1ccc(S(=O)(=O)N2CCC[C@@H](C(=O)N3CCN(C(=O)OC(C)(C)C)CC3)C2)cc1 | 53.6% (inactive)
CCOC(=O)c1c(NC(=O)c2ccc(OC)cc2)sc2c(CN(C)C)c(O)ccc12 | 90.6% (inactive)
O=C(c1ccc(Cl)cc1Cl)N1c2ccccc2Sc2ccccc21 | 73.5% (inactive)
N#Cc1c(N2CCOCC2)nc(=S)[nH]c1-c1ccccc1 | 87.6% (inactive)
COc1cc2ncnc(Nc3ccc(F)c(Cl)c3)c2cc1OCC(=O)N1CCN(c2ccc(F)cc2)CC1 | 97% (inactive)
C=C1C(=O)O[C@H]2[C@H]1CC/C(COC(=O)c1cc3cc(F)ccc3[nH]1)=C\CC[C@@]1(C)O[C@@H]21 | -66.4% (active)
COc1ccc(NC(=O)c2ccc(C(=O)Nc3ccc(OC)cc3OC)cc2)c(OC)c1 | 75.3% (inactive)
O=C(CBr)CN1C(=O)c2ccccc2C1=O | 95.1% (inactive)
COc1ccc(C2C3=C(COC3=O)N(CCO)c3cc4c(cc32)OCCO4)cc1OC (stereo not given) | 34.3% (inactive)
COc1ccc2[nH]cc(-c3nc(-c4cn(C)c5ccncc45)cs3)c2c1 | 93.9% (inactive)
Brc1ccc(-c2cnc3nonc3n2)cc1 | 68% (inactive)
N#C/C(=C\c1ccc(-c2ccc(Cl)cc2)o1)c1ccc(Cl)cc1 | 63.2% (inactive)
C/C(=N\Nc1nc(C)cs1)c1cc2ccccc2o1 | 86.9% (inactive)
CCCCCCNc1nc(NCCCCCC)c2[nH]c(NCCCCCC)nc2n1 | 48.2% (inactive)
O=C(Nc1ncc(Cc2ccccc2Cl)s1)c1cccs1 | 80.3% (inactive)
